The source of these data is PubChem BioAssay (Tox21).

The structures appear in SMILES notation. Values joined by “and” are separate entries in the source; they are usually repeats but may differ in a detail not shown here. Equal entries are not always repeated. Records with an inconclusive call do not appear. More than one record can exist for a structure, and the calls need not agree. Active and inactive are the calls of the source. Unless noted, calls come from the whole dose curve; as a rule, active = well fitted curve in the direction sought with a large enough effect in the repeat runs; inconclusive = weak or mixed curves; inactive = no such curve, though single readings can be large; an effect the other way counts as inactive or inconclusive.

Experiment [1] in a line: A CellTox Green Cytotoxicity Assay to monitor cytotoxicity in HepG2 cells - 8 hour (AID 1224890). Note: nearly all actives have a fitted effect of over 45% in size. An outline of the steps:
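Continuous culture of HepG2 cells with a membrane-impermeant DNA dye; rising fluorescence marks dead cells. Compound exposure lasted up to 40 h at 37 C, with reads every 8 h from 0 h.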

Experiment [2] is described as follows: qHTS assay to identify small molecule antagonists of the estrogen receptor alpha (ER-alpha) signaling pathway using the BG1 cell line in the presence of 0.1 nM 17-beta-estradiol - cell viability counter screen (AID 1259241). Note: nearly all actives have a fitted effect of over 40% in size. An outline of the steps: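 Measures cytotoxicity alongside the ER-alpha antagonist readout: VM7Luc4E2 cells, charcoal-stripped serum, 0.1 nM 17beta-estradiol final, 22 hr compound incubation at 37C, CellTiter-Fluor fluorescence.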
Background: Quantitative high-throughput screening tests each substance at several concentrations.

Experiment [3] can be described thus: qHTS assay to identify small molecule antagonists of the androgen receptor (AR) signaling pathway using the MDA cell line in the presence of 0.5 nM R1881 - cell viability counter screen (AID 1259242). Note: nearly all actives have a fitted effect of over 45% in size. Note: potency is the fitted concentration of half-maximal effect. The method, boiled down:
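Fluorescence from CellTiter-Fluor, which reports protease activity of live cells, was read 30 min after reagent addition to MDA-kb2 cells that had been incubated 16 hr with compound and 0.5 nM R1881.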

A short description of experiment [4]: qHTS assay to identify small molecule HDAC inhibitors (AID 1259364). Note: nearly all actives have a fitted effect of over 45% in size. Note: potency is the fitted concentration of half-maximal effect. An outline of the steps:
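Endogenous HDAC class I/II activity was measured in wild-type HCT-116 cells by HDAC-Glo luminescence after 2 h compound treatment.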

Experiment [5] is described as follows: qHTS assay to identify small molecule HDAC inhibitors - cell viability counter screen (AID 1259365). Note: series mostly up to about 92 µM; nearly all actives have a fitted effect of over 50% in size. The method, boiled down:
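Following a 2hr exposure of overnight-plated wild-type HCT-116 cells to DMSO-delivered compounds, CellTiter-Glo was added and luminescence recorded after 30min at room temperature.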

A short description of experiment [6]: qHTS assay to identify small molecule agonists of the sonic hedgehog signaling (Shh) pathway - cell viability counter screen (AID 1259366). Note: nearly all actives have a fitted effect of over 50% in size. Note: potency is the fitted concentration of half-maximal effect. The method, boiled down:
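After a 4hr attachment at 37C, NIH/3T3 cells bearing an integrated Gli1-driven luciferase reporter were dosed with compounds. Treatment lasted 24hr, with the final hour including CellTiter-Fluor for a fluorescence viability measurement.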

Experiment [7] is described as follows: qHTS assay to identify small molecule antagonists of the sonic hedgehog signaling (Shh) pathway - cell viability counter screen (AID 1259367). Note: nearly all actives have a fitted effect of over 55% in size. Note: potency is the fitted concentration of half-maximal effect. An outline of the steps: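 After a 4 hr settling period, 3T3 Gli1-Luc cells were treated with DMSO-dissolved chemicals and conditioned medium, kept 24 hr at 37C in 5% CO2, and assayed for viability by CellTiter-Fluor fluorescence following 1 hr reagent incubation.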

Experiment [8] can be described thus: qHTS assay to identify small molecule phospholipidosis (PLD) inducers (AID 1259344; active = well fitted curve in the direction sought with a large enough effect; an effect the other way counts as inactive or inconclusive). An outline of the steps: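 HepG2 cells grown on collagen I take up LipidTOX Red while exposed to compound for 24 h; after fixation they are imaged at 20x and pit metrics are extracted.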
The target in experiment [9] is Androgen receptor (Homo sapiens) (UniProt P10275). Briefly: qHTS assay to identify small molecule antagonists of the androgen receptor (AR) signaling pathway using the MDA cell line in the presence of 0.5 nM R1881 (AID 1259243). Note: potency is the fitted concentration of half-maximal effect; nearly all actives have a fitted effect of over 50% in size. The method, boiled down: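 Inhibition of R1881 (0.5 nM final) induced reporter signal was measured in human MDA-kb2 cells; note the MMTV promoter also responds to GR. Exposure lasted 16 hr at 37C.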
Sequence of Androgen receptor (Homo sapiens) (P10275 whole entry, looked up): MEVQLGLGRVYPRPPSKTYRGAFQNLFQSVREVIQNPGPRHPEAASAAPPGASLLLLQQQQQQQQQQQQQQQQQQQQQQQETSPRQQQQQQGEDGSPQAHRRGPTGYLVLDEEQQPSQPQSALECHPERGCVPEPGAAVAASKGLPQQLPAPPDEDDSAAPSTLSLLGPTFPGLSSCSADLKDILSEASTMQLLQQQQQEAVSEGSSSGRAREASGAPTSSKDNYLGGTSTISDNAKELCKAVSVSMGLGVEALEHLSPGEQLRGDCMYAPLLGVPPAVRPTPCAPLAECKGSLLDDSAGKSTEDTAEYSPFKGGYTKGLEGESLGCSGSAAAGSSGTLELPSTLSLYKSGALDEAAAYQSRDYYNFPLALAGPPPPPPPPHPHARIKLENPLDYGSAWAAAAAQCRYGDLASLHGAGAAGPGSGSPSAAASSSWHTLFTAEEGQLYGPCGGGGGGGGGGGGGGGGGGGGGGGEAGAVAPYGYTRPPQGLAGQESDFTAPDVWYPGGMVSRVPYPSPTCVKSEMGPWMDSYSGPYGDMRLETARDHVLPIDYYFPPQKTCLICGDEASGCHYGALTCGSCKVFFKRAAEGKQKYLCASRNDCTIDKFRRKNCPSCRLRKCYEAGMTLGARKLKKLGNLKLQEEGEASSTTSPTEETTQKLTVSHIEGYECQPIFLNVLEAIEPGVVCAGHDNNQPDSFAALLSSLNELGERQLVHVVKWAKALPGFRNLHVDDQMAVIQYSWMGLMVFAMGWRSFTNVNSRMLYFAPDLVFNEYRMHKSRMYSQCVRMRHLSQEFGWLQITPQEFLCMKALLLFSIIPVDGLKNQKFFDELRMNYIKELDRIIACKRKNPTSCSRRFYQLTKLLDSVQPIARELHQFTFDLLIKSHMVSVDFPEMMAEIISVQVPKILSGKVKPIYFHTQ

In experiment [10] the target is Estrogen receptor (Homo sapiens) (UniProt P03372). Put plainly: qHTS assay to identify small molecule antagonists of the estrogen receptor alpha (ER-alpha) signaling pathway using the BG1 cell line in the presence of 0.1 nM 17-beta-estradiol (AID 1259244). Note: nearly all actives have a fitted effect of over 50% in size. Note: potency is the fitted concentration of half-maximal effect. An outline of the steps:
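Quantitative high-throughput screen in VM7Luc4E2 cells: compound plus 0.1 nM E2 (final), 22 h, 37C, 5% CO2; ONE-Glo added, 30 min room temperature, luminescence measured.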

Sequence of Estrogen receptor (Homo sapiens) (P03372 whole entry, looked up): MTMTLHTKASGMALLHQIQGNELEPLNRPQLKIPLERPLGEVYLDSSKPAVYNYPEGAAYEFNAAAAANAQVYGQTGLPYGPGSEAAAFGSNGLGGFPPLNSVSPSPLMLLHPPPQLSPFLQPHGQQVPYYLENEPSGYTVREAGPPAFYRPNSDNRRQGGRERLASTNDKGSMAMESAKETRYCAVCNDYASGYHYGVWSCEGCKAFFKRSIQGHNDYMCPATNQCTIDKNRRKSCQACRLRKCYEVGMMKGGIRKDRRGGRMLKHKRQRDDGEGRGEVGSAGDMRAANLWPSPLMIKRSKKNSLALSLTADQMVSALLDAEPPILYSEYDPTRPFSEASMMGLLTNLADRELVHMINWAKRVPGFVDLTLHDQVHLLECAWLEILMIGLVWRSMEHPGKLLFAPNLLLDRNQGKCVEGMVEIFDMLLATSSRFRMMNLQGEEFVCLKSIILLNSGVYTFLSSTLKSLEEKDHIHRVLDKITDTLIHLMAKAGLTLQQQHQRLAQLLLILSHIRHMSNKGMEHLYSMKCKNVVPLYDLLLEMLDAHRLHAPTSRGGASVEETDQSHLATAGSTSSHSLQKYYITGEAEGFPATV

For the molecule `N#CCCCl`, the Potency result in experiment [1], in experiment [2], in experiment [3], in [4], in [6] and in experiment [7] was “inactive” in each case. Moreover, the outcome in [5] was inactive.

`O=C1C=CC(=O)C=C1`: the Potency result in experiment [1], in experiment [2], in experiment [3], in [4], in experiment [6] and in experiment [7] was “inactive” in each case. Also, the outcome in experiment [5] was inactive.

Consider `Cc1cccc(N)c1N`, for which the Potency result in [1], in experiment [2], in experiment [3], in experiment [6] and in experiment [7] was “inactive” each time. Moreover, in [5], the outcome was inactive.

As for `CCOC(=S)S`, the Potency entry in experiment [1], in experiment [2], in experiment [3] and in experiment [4] was “inactive” in each case. Also, the molecule was classed as inactive in [5]. Also, the Potency in experiment [6] was 38.6 µM (active) and 20.6 µM (active); in experiment [7], 30.6 µM (active) and 25.9 µM (active).

Take `C#C[C@]1(O)CC[C@H]2[C@@H]3CCC4=CC(=O)CC[C@]4(C)[C@H]3CC[C@@]21C`: the Potency result in experiment [1], in experiment [2], in [3], in experiment [6] and in [7] was “inactive” in each case. Moreover, the call in [8] and in experiment [5] was inactive.

`CC(C)(c1cc(Cl)c(O)c(Cl)c1)c1cc(Cl)c(O)c(Cl)c1`: the Potency entry in experiment [1], in [2], in experiment [3], in experiment [6] and in experiment [7] was “inactive” throughout. Besides, the molecule was called inactive in experiment [5].

Take `O=[N+]([O-])c1c(Cl)c(Cl)c(Cl)c(Cl)c1Cl`: the Potency result in [1], in experiment [2], in [10], in [4] and in experiment [7] was “inactive” in each case. For the same molecule, the Potency in experiment [9] is 27.2 µM (active) and 27.3 µM (active); in experiment [6], “inactive and 43.3 µM (active)”. Moreover, the molecule was classed as inactive in experiment [5].

On to `CCC(CC)Nc1c([N+](=O)[O-])cc(C)c(C)c1[N+](=O)[O-]`, for which the Potency result in experiment [1], in experiment [2], in experiment [3], in experiment [4], in experiment [6] and in experiment [7] was “inactive” in each case. Further, the molecule was called inactive in experiment [5].

`CCC(C)c1ccc(O)cc1` (centres undefined): the Potency result in experiment [1], in experiment [2], in experiment [3], in experiment [4], in experiment [6] and in experiment [7] was “inactive” in each case. Besides, the molecule was called inactive in experiment [5].

In the case of `O=C(CCl)c1ccccc1`, the Potency entry in experiment [1], in experiment [2], in experiment [3], in [6] and in [7] was “inactive” each time. Also, in experiment [5], the molecule was called inactive.

On to `C=CCc1ccc(OC)cc1`, for which the Potency entry in [1], in experiment [2], in [3], in [6] and in experiment [7] was “inactive” each time. For the same molecule, the molecule was classed as inactive in experiment [5].

With `CCC(C)c1cc([N+](=O)[O-])cc([N+](=O)[O-])c1O` (centres undefined), the Potency result in experiment [1] and in experiment [4] was “inactive” each time. The Potency entry in experiment [3] was “inactive and 15.4 µM (active)”; in experiment [10], “inactive and 17.2 µM (active)”; in [6] it was “inactive and 43.3 µM (active)”; in experiment [7] it was “inactive and 24.3 µM (active)”. In addition, in [5], the molecule was classed as inactive.

Regarding `CN(C)c1ccc(C(=O)c2ccc(N(C)C)cc2)cc1`, the Potency entry in experiment [1], in experiment [2], in [3] and in [6] was “inactive” throughout. The Potency result in [4] is “inactive and 48.6 µM (active)”; in experiment [7], “inactive and 21.7 µM (active)”. In addition, in experiment [5], the molecule was classed as inactive.

Take `CC(C)(C)c1ccccc1O`: the Potency result in experiment [2], in experiment [3], in experiment [4], in experiment [6] and in [7] was “inactive” in each case. For the same molecule, the result in [5] was inactive.

As to `c1ccc(N=Nc2ccccc2)cc1`, the Potency entry in [1], in experiment [2], in experiment [3], in [6] and in [7] was “inactive” each time. In addition, the Potency in experiment [4] was 30.6 µM (active). For the same molecule, the call in [5] was inactive.

`C=CC(=O)OCCO`: the Potency result in experiment [1], in experiment [2] and in experiment [3] was “inactive” throughout. In addition, in [5], the call was inactive.

With `CCCCN(CC)c1c([N+](=O)[O-])cc(C(F)(F)F)cc1[N+](=O)[O-]`, the Potency result in [1], in [2], in experiment [3], in [6] and in experiment [7] was “inactive” in each case. Besides, the molecule was classed as inactive in [5].

As to `CN(C)C(=O)Nc1ccc(Cl)cc1`, the Potency result in experiment [1], in experiment [2], in experiment [3], in [4], in experiment [6] and in experiment [7] was “inactive” throughout. Moreover, in experiment [5], the outcome was inactive.

As for `Cc1ccc(N)c(N)c1`, the Potency entry in experiment [1], in experiment [2], in experiment [3] and in experiment [6] was “inactive” throughout. For the same molecule, the molecule was classed as inactive in experiment [5].

For `C=CCc1ccc2c(c1)OCO2`, the Potency result in experiment [1], in experiment [2], in experiment [3], in experiment [4], in experiment [6] and in experiment [7] was “inactive” in each case. Also, the outcome in experiment [5] was inactive.

As to `CCC(C)(c1ccc(O)cc1)c1ccc(O)cc1`, the Potency result in [1], in [2], in experiment [3], in experiment [4], in experiment [6] and in [7] was “inactive” in each case. For the same molecule, the result in experiment [5] was inactive.

In the case of `Nc1ccc(Cl)c(Cl)c1`, the Potency entry in [1], in experiment [2], in experiment [3], in [6] and in [7] was “inactive” each time. Moreover, the result in experiment [5] was inactive.

Turning to `O=C(O)C(F)(F)C(F)(F)C(F)(F)C(F)(F)C(F)(F)C(F)(F)C(F)(F)F`, the Potency result in [1], in experiment [2], in experiment [3], in [4], in [6] and in [7] was “inactive” each time. Besides, in experiment [5], the result was inactive.

For the molecule `S=C1NCCN1`, the Potency entry in experiment [1], in experiment [2], in [3], in [4], in [6] and in experiment [7] was “inactive” throughout. Further, the outcome in experiment [5] was inactive.

For the molecule `Cc1ccc(OP(=O)(Oc2ccc(C)cc2)Oc2ccc(C)cc2)cc1`, the Potency result in experiment [1], in experiment [2], in experiment [3], in experiment [4], in experiment [6] and in [7] was “inactive” throughout. For the same molecule, the result in experiment [5] was inactive.

For the molecule `C1=Cc2cccc3cccc1c23`, the Potency result in experiment [1], in experiment [2], in experiment [3], in experiment [4], in [6] and in [7] was “inactive” each time. For the same molecule, the outcome in experiment [5] was inactive.

Turning to `CCN(CC)N=O`, the Potency result in experiment [1], in [2], in experiment [3], in experiment [4], in experiment [6] and in experiment [7] was “inactive” throughout. In addition, the molecule was classed as inactive in [5].

For `CC(C)N(C(=O)SCC(Cl)=C(Cl)Cl)C(C)C`, the Potency result in experiment [1], in experiment [2], in experiment [3], in experiment [4], in [6] and in experiment [7] was “inactive” throughout. In addition, in [5], the call was inactive.

Regarding `Cc1cc(C)cc(C)c1`, the Potency result in experiment [1], in [2], in experiment [3], in experiment [4], in [6] and in experiment [7] was “inactive” in each case. In experiment [5], the molecule was called inactive.

With `CC(O)CCO` (centres undefined), the Potency result in experiment [1], in experiment [2], in experiment [3], in experiment [4], in experiment [6] and in experiment [7] was “inactive” in each case. For the same molecule, in experiment [5], the result was inactive.

As to `Cc1ccc2c(c1N)C(=O)c1ccccc1C2=O`, the Potency entry in [1], in [3] and in experiment [10] was “inactive” throughout. Moreover, in experiment [4], the Potency was 7.61 µM (active) and 9.69 µM (active). Further, the outcome in experiment [5] was inactive.
